Laboratory results as given in PubChem BioAssay (NCATS).
Results filed as inconclusive are left out. The source made the active and inactive calls. Unless noted, the call rests on the fitted dose curve; in most records, active means well fitted curve in the direction sought with a large enough effect; inconclusive means small, poorly fitted or top-dose-only effect, or another doubt; inactive means no such curve, though single readings can be large; an effect the other way counts as inactive or inconclusive.

Assays:
[1] = target: Cytochrome P450 1A2 (Homo sapiens) (UniProt P05177); assay: p450-cyp1a2 (AID 410; calls by dose curve; further: potency means the concentration at half of the fitted maximal effect)
In short: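 O-Demethylation of luciferin 6' methyl ether by human CYP1A2 is monitored as luciferase luminescence. Substrate sits at Km (100uM); enzyme is 20nM. Values are scaled to 57 uM furafylline as maximal inhibition.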

[2] = target: Glucocorticoid receptor (Homo sapiens) (UniProt P04150); assay: GR-GFP Redistribution (AID 450;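 active means compounds whose dose series gives a full or clear partial fitted curve of increased nuclear translocation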; further: potency means the concentration at half of the fitted maximal effect); conditions: U2OS GR-GFP nuclear translocation, laser cytometry, 2 h
[3] = target: Glucocorticoid receptor (Homo sapiens) (UniProt P04150); assay: GR-EFC Redistribution (AID 451; calls by dose curve; further: potency means the concentration at half of the fitted maximal effect); conditions: CHO-K1 GR-EFC translocation, beta-gal luminescence, 2 h
In short: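 CHO-K1 cells expressing nuclear EA and GR-ED fragments of b-gal; compounds titrated up to 46 uM final, 2 h at 37 C. GR nuclear translocation read as complemented b-gal luminescence after 1 h RT detection.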

[4] = target: Mitogen-activated protein kinase 10 (Mus musculus) (UniProt Q61831); assay: JNK3 AlphaScreen Assay (AID 530; active means well fitted curve in either direction with a large enough effect, not every such curve was filed as active;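 further: kinase came from lysate of stimulated human HepG2 cells; signal reports phosphorylation of biotinylated GST-cJun 1-79 at Ser73 with 10 µM ATP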)
In short: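 Activity was read by AlphaScreen after JNK3-containing HepG2 lysate (cytokine pre-activated) phosphorylated biotinylated GST-cJun with 10 uM ATP at room temperature. Phospho-Ser73 cJun antibody with Protein-A acceptor beads provided detection.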

[5] = target: Cytochrome P450 2C9 (Homo sapiens) (UniProt P11712); assay: qHTS Assay for Inhibitors and Substrates of Cytochrome P450 2C9 (AID 883); further: potency means the concentration at half of the fitted maximal effect; nearly all actives have a fitted effect of over 60% in size
In short: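 Signal: luciferase luminescence reporting luciferin produced by CYP2C9. Conditions: 10nM enzyme, Luciferin-H 100uM at KM, 25mM KPO4, 37C, 60 min NADPH-driven reaction. Reference: 57uM sulphaphenazole as 100% inhibition.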

[6] = target: Cytochrome P450 3A4 (Homo sapiens) (UniProt P08684); assay: qHTS Assay for Inhibitors and Substrates of Cytochrome P450 3A4 (AID 884); further: potency means the concentration at half of the fitted maximal effect; nearly all actives have a fitted effect of over 50% in size
In short: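 Luminescent readout of luciferin produced by CYP3A4 (20 nM) dealkylation of Luciferin-PPXE, 25 uM (its KM). NADPH-driven reaction ran 60 min at RT after 10 min compound preincubation; data scaled to 57 uM ketoconazole as 100% inhibition.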

[7] = target: Cytochrome P450 3A4 (Homo sapiens) (UniProt P08684); assay: qHTS Assay for Activators of Cytochrome P450 3A4 (AID 885); further: nearly all actives have a fitted effect of over 65% in size
In short: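 Luminescent readout of luciferin formed from 25 uM Luciferin-PPXE (KM level) by 20 nM CYP3A4 in 200 mM KPO4, with 60 min NADPH-driven reaction at room temperature after 10 min compound exposure. Ketoconazole (57 uM) defined 100% inhibition.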

[8] = target: Cytochrome P450 2C19 (Homo sapiens) (UniProt P33261); assay: qHTS Assay for Inhibitors and Substrates of Cytochrome P450 2C19 (AID 899); further: potency means the concentration at half of the fitted maximal effect; nearly all actives have a fitted effect of over 60% in size
In short: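 Signal comes from luciferase acting on luciferin released by CYP2C19-mediated hydroxylation of Luciferin-H EGE, 10uM (KM). Assay mix: 5nM enzyme, 50mM KPO4; 60 min at 37C with NADPH regeneration. Data normalized against 57uM ketoconazole.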

[9] = target: ATP-dependent 6-phosphofructokinase (Trypanosoma brucei brucei) (UniProt O15648); assay: qHTS Assay to Find Inhibitors of T. brucei phosphofructokinase: hit validation (AID 492961);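 further: luminescence reports ADP formed as PFK phosphorylates fructose-6-phosphate with ATP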
In short: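 Inhibition of parasite PFK is measured as reduced ADP formation, quantified via luciferase after ATP depletion. Assay used 0.1 mM ATP, 0.5 mM F6P, 1.25 nM enzyme, 45 min incubation.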

[10] = target: Ubiquitin carboxyl-terminal hydrolase 1 (Homo sapiens) (UniProt O94782); assay: Inhibitors of USP1/UAF1: Pilot qHTS (AID 504865);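 further: rhodamine fluorescence freed from ubiquitin-rhodamine substrate followed over time; top concentration of the series differs between compounds; nearly all actives have a fitted effect of over 35% in size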
In short: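 Kinetic fluorescence assay: 1nM USP1/UAF1, 15 min compound preincubation, then 150nM Ub-Rho; 480/540 nm.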

[11] = target: DNA dC->dU-editing enzyme APOBEC-3G (Homo sapiens) (UniProt Q9HC16); assay: qHTS for inhibitors of Vif-A3G interactions: Validation (AID 588379)
In short: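 Yellow fluorescence (Ex 488, Em 500-530) of Vif-coexpressing HeLa A3G-eYFP cells, scanned by Acumen cytometer, reports blocked A3G degradation. Cells plated at 700/well overnight at 37 deg C before compound addition, then a further overnight compound incubation at 37 deg C.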

[12] = target: Luciferin 4-monooxygenase (Photinus pyralis) (UniProt P08659); assay: Biochemical firefly luciferase enzyme assay for NPC (AID 624030);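 further: purified P. pyralis luciferase at 10 nM with luciferin and ATP substrate; nearly all actives have a fitted effect of over 70% in size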
In short: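 Purified P. pyralis luciferase at 10 nM in 50 mM Tris Acetate (final), luminescence read within 5 minutes of enzyme addition to compounds. Activity normalised to PTC124 versus DMSO; concentration-response curves classed by r2, magnitude and activity.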

[13] = S16 Schwann cell viability assay (CellTiter-Glo assay) (AID 624031);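 further: cellular ATP luminescence as a viability measure; nearly all actives have a fitted effect of over 70% in size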
In short: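 Luminescent ATP read-out (CellTiter-Glo) after 24 h compound exposure of native S16 rat Schwann cells at 37 °C. Signals were normalized between cell-free wells and DMSO-treated cells, set as 0% activity.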

[14] = S16 Schwann cell PMP22 intronic element firefly luciferase assay (AID 624032); further: nearly all actives have a fitted effect of over 30% in size
In short: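 Rat S16 Schwann cells stably carrying firefly luciferase driven by a PMP22 intronic element, in 10% FBS, treated 24 h at 37 C. ONE-Glo luminescence normalized to PTC124 control and DMSO (0%); curves classed by r2, magnitude and activity.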

[15] = P-glycoprotein substrates identified in KB-3-1 adenocarcinoma cell line, qHTS therapeutic library screen (AID 1346986); further: nearly all actives have a fitted effect of over 60% in size
In short: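 In 1536-well format, 500 cells/well received pinned compound titrations and were incubated 72 h, 5% CO2. Viability was read by CellTiter-Glo; cytotoxic if AC50 < 10 uM and efficacy >50%.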

[16] = P-glycoprotein substrates identified in KB-8-5-11 adenocarcinoma cell line, qHTS therapeutic library screen (AID 1346987); further: nearly all actives have a fitted effect of over 65% in size
In short: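 Luminescence from CellTiter-Glo, read 5 min after addition, quantified survival of KB-8-5-11 (P-gp-overexpressing) cells exposed to compounds for 72 h. AC50 was derived from concentration-response curves.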

[17] = Primary qHTS for inhibitors of SARS-S pseudo-typed particle cell entry (AID 1479145; calls by dose curve; further: nearly all actives have a fitted effect of over 45% in size)
[18] = Primary qHTS for Huh7 cytotoxicity: counterscreen for inhibitors of MERS-S pseudotyped particle cell entry (AID 1479147; calls by dose curve); conditions: outcome: dose series up to 57.1 µM unless noted
[19] = Primary qHTS for inhibitors of MERS-S pseudo-typed particle cell entry (AID 1479149; calls by dose curve; further: nearly all actives have a fitted effect of over 60% in size)
[20] = Cytotoxicity counterscreen for inhibitors of SARS-CoV-2 cell entry (AID 1645845; calls by dose curve; further: nearly all actives have a fitted effect of over 50% in size)
In short: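 Counterscreen run in the same HEK293-ACE2 line as the pseudotyped-particle entry assay, without particles. Viability after 48 h at 37 C was read as ATP luminescence, scaled between cell-containing and cell-free wells.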

[21] = Primary qHTS to identify inhibitors of SARS-CoV-2 cell entry (AID 1645846; calls by dose curve; further: nearly all actives have a fitted effect of over 45% in size); conditions: activity change, negative = inhibition: at 57.1 µM (top of the series) unless noted
In short: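 Data are normalized to wells receiving SARS-CoV-2-S pseudoparticles and those given bald particles. Entry signal was luciferase luminescence in stable hACE2 Expi293F cells, 48 hr post-infection, after 1 hr compound pretreatment.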

[22] = Primary qHTS for inhibitors of nuclear receptor binding SET domain protein 2 (NSD2) in an isogenic RCH-ACV NSD2 p.E1099K mutant (9B) (AID 1645876); further: nearly all actives have a fitted effect of over 70% in size
[23] = Primary qHTS for inhibitors of nuclear receptor binding SET domain protein 2 (NSD2) in an RCH-ACV wild type WT cells (2C) (AID 1645877); further: nearly all actives have a fitted effect of over 70% in size
[24] = target: Glutathione peroxidase 1 (Homo sapiens) (UniProt P07203); assay: Primary qHTS Assay for Inhibitors of Recombinant Selenoprotein Glutathione Peroxidase 1 (GPX1) (AID 1845191); further: nearly all actives have a fitted effect of over 65% in size
In short: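 GR-coupled readout: NADPH consumption tracked by fluorescence, ex 340/em 450 nm, at t=0 and after 15 min at RT. Final mix 10 nM GPX1, 1 mM GSH, 0.5 mM CHP, 0.5 mM NADPH, 100 nM GR, 0.01% BSA, following 30 min enzyme–compound preincubation.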

[25] = target: Phospholipid hydroperoxide glutathione peroxidase GPX4 (Homo sapiens) (UniProt P36969); assay: Primary qHTS Assay for Inhibitors of Recombinant Selenoprotein Glutathione Peroxidase 4 (GPX4) (AID 1845192); further: nearly all actives have a fitted effect of over 65% in size
In short: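 Steps: GPX4 plus compound, 30 min RT; add GR/GSH/NADPH master mix; start with cumene hydroperoxide; read 340/450 nm fluorescence at 0 and 15 min. Finals were 200 nM GPX4, 1 mM GSH, 0.5 mM CHP, 0.5 mM NADPH, 100 nM GR.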

3D7 = assay: qHTS profiling for inhibitors of Plasmodium falciparum proliferation (AID 504749); further: nearly all actives have a fitted effect of over 60% in size; further: potency means the concentration at half of the fitted maximal effect; conditions: P. falciparum in erythrocytes, SYBR Green DNA, 72 h; series mostly up to 28.7 µM
In short: (§1)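 Each compound contacts P. falciparum-infected red blood cells for 72 h at 37 C; lysis buffer (Tris, EDTA, saponin, Triton X, SYBR Green I) is added and fluorescence measured next morning; values normalized to controls.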

7G8 = assay: as above; conditions: P. falciparum in erythrocytes, SYBR Green DNA, 72 h; series mostly up to 28.7 µM
In short: as §1

AS120 = assay: as above; conditions: P. falciparum in erythrocytes, SYBR Green DNA, 72 h; series mostly up to 28.7 µM
In short: as §1

C2A = assay: as above; conditions: P. falciparum in erythrocytes, SYBR Green DNA, 72 h; series mostly up to 28.7 µM
In short: as §1

CP191 = assay: as above; conditions: P. falciparum in erythrocytes, SYBR Green DNA, 72 h; series mostly up to 28.7 µM
In short: as §1

CP192 = assay: as above; conditions: P. falciparum in erythrocytes, SYBR Green DNA, 72 h; series mostly up to 28.7 µM
In short: as §1

CP237 = assay: as above; conditions: P. falciparum in erythrocytes, SYBR Green DNA, 72 h; series mostly up to 28.7 µM
In short: as §1

CP256 = assay: as above; conditions: P. falciparum in erythrocytes, SYBR Green DNA, 72 h; series mostly up to 28.7 µM
In short: as §1

CP262 = assay: as above; conditions: P. falciparum in erythrocytes, SYBR Green DNA, 72 h; series mostly up to 28.7 µM
In short: as §1

CP269 = assay: as above; conditions: P. falciparum in erythrocytes, SYBR Green DNA, 72 h; series mostly up to 28.7 µM
In short: as §1

CP297 = assay: as above; conditions: P. falciparum in erythrocytes, SYBR Green DNA, 72 h; series mostly up to 28.7 µM
In short: as §1

CP315 = assay: as above; conditions: P. falciparum in erythrocytes, SYBR Green DNA, 72 h; series mostly up to 28.7 µM
In short: as §1

Dd2 = assay: as above; conditions: P. falciparum in erythrocytes, SYBR Green DNA, 72 h; series mostly up to 28.7 µM
In short: as §1

GB4 = assay: as above; conditions: P. falciparum in erythrocytes, SYBR Green DNA, 72 h; series mostly up to 28.7 µM
In short: as §1

ICS = assay: as above; conditions: P. falciparum in erythrocytes, SYBR Green DNA, 72 h; series mostly up to 28.7 µM
In short: as §1

JCK = assay: as above; conditions: P. falciparum in erythrocytes, SYBR Green DNA, 72 h; series mostly up to 28.7 µM
In short: as §1

PC49 = assay: as above; conditions: P. falciparum in erythrocytes, SYBR Green DNA, 72 h; series mostly up to 28.7 µM
In short: as §1

TAB113 = assay: as above; conditions: P. falciparum in erythrocytes, SYBR Green DNA, 72 h; series mostly up to 28.7 µM
In short: as §1

TAB165 = assay: as above; conditions: P. falciparum in erythrocytes, SYBR Green DNA, 72 h; series mostly up to 28.7 µM
In short: as §1

W2 = assay: as above; conditions: P. falciparum in erythrocytes, SYBR Green DNA, 72 h; series mostly up to 28.7 µM
In short: as §1

Measured: Potency

Sequence of Cytochrome P450 3A4 (Homo sapiens) (P08684 whole entry, looked up): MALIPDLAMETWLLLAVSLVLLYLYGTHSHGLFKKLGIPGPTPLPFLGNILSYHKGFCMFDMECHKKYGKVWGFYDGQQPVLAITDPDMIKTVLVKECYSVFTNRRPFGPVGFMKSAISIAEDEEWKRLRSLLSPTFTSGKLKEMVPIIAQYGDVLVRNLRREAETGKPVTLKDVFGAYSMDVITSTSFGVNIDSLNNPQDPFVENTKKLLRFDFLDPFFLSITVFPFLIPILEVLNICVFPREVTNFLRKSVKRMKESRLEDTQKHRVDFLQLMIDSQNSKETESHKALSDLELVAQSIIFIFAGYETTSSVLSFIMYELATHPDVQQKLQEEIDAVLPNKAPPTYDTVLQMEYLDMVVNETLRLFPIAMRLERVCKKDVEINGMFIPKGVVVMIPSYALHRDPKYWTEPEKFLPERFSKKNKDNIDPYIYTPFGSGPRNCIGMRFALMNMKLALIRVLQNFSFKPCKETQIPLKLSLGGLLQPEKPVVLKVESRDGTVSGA
Sequence of Glucocorticoid receptor (Homo sapiens) (P04150 whole entry, looked up, the tested form may be a part): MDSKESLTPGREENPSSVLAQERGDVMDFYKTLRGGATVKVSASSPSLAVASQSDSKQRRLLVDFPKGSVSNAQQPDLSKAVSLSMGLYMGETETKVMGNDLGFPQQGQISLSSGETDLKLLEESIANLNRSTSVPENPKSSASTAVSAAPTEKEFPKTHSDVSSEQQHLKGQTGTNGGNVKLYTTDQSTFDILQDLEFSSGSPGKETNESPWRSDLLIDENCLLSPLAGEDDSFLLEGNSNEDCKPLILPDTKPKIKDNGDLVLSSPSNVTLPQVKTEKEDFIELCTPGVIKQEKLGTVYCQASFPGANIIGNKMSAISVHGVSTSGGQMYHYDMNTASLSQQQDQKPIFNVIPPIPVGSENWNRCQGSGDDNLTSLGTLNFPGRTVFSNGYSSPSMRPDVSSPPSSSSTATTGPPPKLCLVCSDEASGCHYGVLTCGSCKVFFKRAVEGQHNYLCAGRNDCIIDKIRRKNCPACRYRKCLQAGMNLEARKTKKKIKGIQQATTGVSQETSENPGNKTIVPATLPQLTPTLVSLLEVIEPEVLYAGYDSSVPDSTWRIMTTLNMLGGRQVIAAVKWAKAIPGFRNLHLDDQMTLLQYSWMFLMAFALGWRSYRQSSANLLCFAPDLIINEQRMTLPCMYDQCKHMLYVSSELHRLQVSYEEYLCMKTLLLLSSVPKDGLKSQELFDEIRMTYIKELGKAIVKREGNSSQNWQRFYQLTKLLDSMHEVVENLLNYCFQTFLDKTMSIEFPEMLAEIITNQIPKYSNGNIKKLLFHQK
Sequence of Cytochrome P450 2C9 (Homo sapiens) (P11712 whole entry, looked up): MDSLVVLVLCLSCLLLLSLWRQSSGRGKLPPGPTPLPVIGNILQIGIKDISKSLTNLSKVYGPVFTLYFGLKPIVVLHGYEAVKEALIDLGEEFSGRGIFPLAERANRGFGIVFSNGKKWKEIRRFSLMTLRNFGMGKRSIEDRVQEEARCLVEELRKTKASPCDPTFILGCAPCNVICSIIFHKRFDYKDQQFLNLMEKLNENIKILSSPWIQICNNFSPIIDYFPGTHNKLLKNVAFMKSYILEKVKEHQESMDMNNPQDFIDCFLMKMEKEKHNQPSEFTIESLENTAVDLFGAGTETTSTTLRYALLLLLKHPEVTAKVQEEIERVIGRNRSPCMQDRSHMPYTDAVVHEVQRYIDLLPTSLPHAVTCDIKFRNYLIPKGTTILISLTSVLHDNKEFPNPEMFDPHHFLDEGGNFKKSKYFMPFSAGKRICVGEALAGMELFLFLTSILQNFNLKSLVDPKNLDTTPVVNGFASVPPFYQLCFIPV
Sequence of DNA dC->dU-editing enzyme APOBEC-3G (Homo sapiens) (Q9HC16 whole entry, looked up): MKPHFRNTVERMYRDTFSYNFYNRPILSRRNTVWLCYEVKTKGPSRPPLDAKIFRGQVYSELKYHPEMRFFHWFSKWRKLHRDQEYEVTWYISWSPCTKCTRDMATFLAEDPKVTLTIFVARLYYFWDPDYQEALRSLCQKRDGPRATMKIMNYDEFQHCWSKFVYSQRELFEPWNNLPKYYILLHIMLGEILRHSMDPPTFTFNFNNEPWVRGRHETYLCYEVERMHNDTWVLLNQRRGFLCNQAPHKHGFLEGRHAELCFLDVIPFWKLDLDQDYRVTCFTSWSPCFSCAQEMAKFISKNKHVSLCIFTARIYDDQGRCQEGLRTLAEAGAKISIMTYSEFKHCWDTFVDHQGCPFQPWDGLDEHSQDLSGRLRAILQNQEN
Sequence of Cytochrome P450 2C19 (Homo sapiens) (P33261 whole entry, looked up): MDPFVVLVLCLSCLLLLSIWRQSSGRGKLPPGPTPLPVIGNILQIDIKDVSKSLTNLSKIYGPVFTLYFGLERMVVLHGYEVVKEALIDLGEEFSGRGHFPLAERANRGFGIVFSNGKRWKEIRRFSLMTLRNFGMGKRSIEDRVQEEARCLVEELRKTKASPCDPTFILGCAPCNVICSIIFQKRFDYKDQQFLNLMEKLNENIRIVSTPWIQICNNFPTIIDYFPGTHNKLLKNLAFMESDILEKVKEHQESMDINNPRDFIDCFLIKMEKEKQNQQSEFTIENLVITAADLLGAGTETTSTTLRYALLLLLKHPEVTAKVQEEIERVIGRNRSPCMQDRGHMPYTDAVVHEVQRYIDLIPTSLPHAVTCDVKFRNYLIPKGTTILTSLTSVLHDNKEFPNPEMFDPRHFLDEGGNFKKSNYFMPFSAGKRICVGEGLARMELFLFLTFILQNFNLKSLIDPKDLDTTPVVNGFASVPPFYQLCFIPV
Sequence of Ubiquitin carboxyl-terminal hydrolase 1 (Homo sapiens) (O94782 whole entry, looked up): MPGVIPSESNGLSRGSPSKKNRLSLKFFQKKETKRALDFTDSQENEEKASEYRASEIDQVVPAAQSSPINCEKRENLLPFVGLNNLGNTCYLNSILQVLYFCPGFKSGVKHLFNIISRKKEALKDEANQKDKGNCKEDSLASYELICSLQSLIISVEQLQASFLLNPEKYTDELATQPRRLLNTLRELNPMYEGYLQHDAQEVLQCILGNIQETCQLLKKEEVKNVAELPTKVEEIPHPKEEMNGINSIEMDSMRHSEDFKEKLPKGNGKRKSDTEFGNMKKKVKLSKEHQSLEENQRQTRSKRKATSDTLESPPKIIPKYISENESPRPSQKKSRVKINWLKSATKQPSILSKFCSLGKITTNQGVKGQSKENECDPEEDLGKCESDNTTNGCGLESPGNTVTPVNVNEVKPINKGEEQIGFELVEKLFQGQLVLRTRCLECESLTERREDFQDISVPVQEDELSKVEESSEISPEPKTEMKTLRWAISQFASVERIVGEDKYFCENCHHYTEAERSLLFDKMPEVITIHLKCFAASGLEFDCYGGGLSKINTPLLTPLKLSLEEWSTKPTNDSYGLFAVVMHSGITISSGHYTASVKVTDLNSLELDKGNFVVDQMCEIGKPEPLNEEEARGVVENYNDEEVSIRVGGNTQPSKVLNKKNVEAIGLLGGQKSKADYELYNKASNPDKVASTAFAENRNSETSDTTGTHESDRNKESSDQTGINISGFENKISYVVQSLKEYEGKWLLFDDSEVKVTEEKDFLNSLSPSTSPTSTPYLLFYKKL
Sequence of Glutathione peroxidase 1 (Homo sapiens) (P07203 whole entry, looked up): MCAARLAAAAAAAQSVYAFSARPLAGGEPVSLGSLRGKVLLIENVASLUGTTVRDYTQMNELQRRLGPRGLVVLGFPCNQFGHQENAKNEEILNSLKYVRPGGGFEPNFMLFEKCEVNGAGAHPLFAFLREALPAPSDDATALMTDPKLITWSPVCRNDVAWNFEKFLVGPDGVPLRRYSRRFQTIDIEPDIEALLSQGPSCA
Sequence of Cytochrome P450 1A2 (Homo sapiens) (P05177 whole entry, looked up): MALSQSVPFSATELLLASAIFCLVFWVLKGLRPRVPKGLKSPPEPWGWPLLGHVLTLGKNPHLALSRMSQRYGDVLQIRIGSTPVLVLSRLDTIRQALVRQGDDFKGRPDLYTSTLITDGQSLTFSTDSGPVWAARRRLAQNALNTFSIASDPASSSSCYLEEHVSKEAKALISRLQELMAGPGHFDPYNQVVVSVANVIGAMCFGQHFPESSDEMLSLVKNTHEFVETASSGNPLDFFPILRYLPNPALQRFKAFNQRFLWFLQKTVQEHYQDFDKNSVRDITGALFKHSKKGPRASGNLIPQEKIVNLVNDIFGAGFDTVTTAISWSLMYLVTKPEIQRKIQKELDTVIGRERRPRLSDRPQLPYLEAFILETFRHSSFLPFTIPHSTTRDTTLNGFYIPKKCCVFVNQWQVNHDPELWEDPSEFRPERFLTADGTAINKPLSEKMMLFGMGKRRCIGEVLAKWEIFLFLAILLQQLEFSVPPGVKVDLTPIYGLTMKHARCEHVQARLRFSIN
Sequence of Luciferin 4-monooxygenase (Photinus pyralis) (P08659 whole entry, looked up): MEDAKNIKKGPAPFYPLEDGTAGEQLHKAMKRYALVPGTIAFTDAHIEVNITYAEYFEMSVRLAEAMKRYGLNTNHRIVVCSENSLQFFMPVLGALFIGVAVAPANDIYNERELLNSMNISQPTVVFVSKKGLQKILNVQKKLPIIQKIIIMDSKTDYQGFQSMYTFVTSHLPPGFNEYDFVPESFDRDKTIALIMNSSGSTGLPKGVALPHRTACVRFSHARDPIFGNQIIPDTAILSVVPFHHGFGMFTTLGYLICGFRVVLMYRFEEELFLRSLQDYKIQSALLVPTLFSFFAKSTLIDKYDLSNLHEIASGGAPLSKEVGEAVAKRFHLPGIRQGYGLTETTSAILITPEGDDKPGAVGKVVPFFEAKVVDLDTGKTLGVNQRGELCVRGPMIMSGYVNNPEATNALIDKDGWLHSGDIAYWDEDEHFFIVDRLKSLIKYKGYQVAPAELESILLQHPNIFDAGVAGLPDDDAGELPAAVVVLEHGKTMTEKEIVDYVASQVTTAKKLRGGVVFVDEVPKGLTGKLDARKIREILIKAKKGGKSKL
Sequence of Phospholipid hydroperoxide glutathione peroxidase GPX4 (Homo sapiens) (P36969 whole entry, looked up): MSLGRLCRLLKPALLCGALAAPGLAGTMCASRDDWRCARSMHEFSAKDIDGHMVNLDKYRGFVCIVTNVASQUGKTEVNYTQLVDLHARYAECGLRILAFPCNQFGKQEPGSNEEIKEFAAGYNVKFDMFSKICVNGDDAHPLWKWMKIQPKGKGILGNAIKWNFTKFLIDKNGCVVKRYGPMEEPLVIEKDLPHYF

Cc1cccc([C@H](C)c2cnc[nH]2)c1C
inactive: [2] > 46 µM | [3] > 46 µM | [4] | [7] | [9] | [10] | [11] | [12] | [13] | [14] | [15] | [16] | [17] | [18] | [19] | [20] | [21] | [22] | [23] | [24] | [25] | 3D7 | AS120 | C2A | CP192 | CP262 | CP269 | CP315 | JCK | PC49 | TAB113
active: [1] 0.158 µM | [5] 0.199 µM | [6] 0.158 µM | [8] 5.01 µM | 7G8 7.94 µM | CP191 7.08 µM | CP237 11.2 µM | CP256 7.08 µM | CP297 10.7 µM | Dd2 11.2 µM | GB4 8.49 µM | ICS 12.6 µM | TAB165 4.47 µM | W2 10.7 µM
